# Measured values as given in PubChem BioAssay (NCI).
# About 83,000 compounds went through this panel and 20% of them were active in at least one assay; those are over-represented in the sample as a whole.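 The endpoint reported here, percent growth, reads 100 for growth as untreated, 0 for no net growth and -100 for all cells dead.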 A number with no mark means an inactive call. The source made the active and inactive calls. How the source made its calls: active means growth percent below 10; inactive means the rest.
# Assays:
# Assay in all cases: NCI-60 one-dose screen, 48 h (100 = growth as untreated, 0 = no growth, -100 = all killed)
# [1] = tested on: NCI-H23 lung; details: 10 µM unless noted
# [2] = tested on: NCI-H226 lung; details: 10 µM unless noted
# [3] = tested on: NCI-H322M lung; details: 10 µM unless noted
# [4] = tested on: HOP-62 NSCLC; details: 10 µM unless noted
# [5] = tested on: HOP-92 NSCLC; details: 10 µM
# [6] = tested on: NCI-H522 lung; details: 10 µM
# [7] = tested on: A549/ATCC NSCLC; details: 10 µM unless noted
# [8] = tested on: 786-0 renal; details: 10 µM unless noted
# [9] = tested on: NCI-H460 lung; details: 10 µM unless noted
# [10] = tested on: COLO 205 colon; details: 10 µM unless noted
Structure (SMILES),growth [1],growth [2],growth [3],growth [4],growth [5],growth [6],growth [7],growth [8],growth [9],growth [10]
O=C(Nc1cccc(Cn2c(=O)[nH]c3ccc(Oc4ncccn4)cc3c2=O)c1)c1cc(Cl)cc(Cl)c1,74.1%,44.2%,57.7%,71.6%,44.1%,49.3%,56%,72.6%,,
CC(C)(C)OC(=O)N1C/C(=C\c2ccccc2)C(=O)/C(=C/c2ccccc2)C1,103%,81.6%,92.6%,96.4%,69.4%,72%,92.7%,81.6%,,
Cc1ccc(C(=O)Nc2ccc(CN3CCN(C)CC3)c(C(F)(F)F)c2)cc1C#Cc1cnc(N)c2ccc(C#N)cc12,48.3%,54.4%,73.8%,42.7%,13.7%,60.6%,36.7%,-25% (active),,
Cc1ncc(C(=O)Nc2ccc(CN3CCN(C)CC3)c(C(F)(F)F)c2)cc1C#Cc1cnc(NC2CC2)c2ncccc12,-70.8% (active),39.7%,-87.7% (active),16.9%,33.4%,-76.4% (active),-91.5% (active),-85.2% (active),,
COc1cc(C(=O)Nc2ccc(N(C)C)cc2)cc(OC)c1OC,95.4%,91%,93.4%,94.2%,,,,96.4%,99.8%,100%
COC(=O)C1CC(=O)N(C(=O)Nc2ccc(Cl)cc2Cl)C1 (stereo not given),98.8%,94.6%,108%,85.5%,83.1%,80.3%,96.3%,92.4%,,
CCOc1ccc(Br)cc1/C=C(\C#N)c1ccc([N+](=O)[O-])cc1,87.6%,81.2%,77.4%,22.1%,,,,86.3%,82.2%,97.2%
C/C=C(/C)C(=O)OC1C=C(CO)C(=O)C(OC(=O)/C(C)=C\C)C1C(C)C (stereo not given),-66.3% (active),-0.591% (active),-90.3% (active),-31.4% (active),-72.8% (active),-52.8% (active),-9.36% (active),-88.6% (active),,
CCC(C)(CC)c1ccc(O)c(C)c1,98.9%,98%,94.4%,101%,,,,94.8%,105%,105%
CCN(CC)CCNc1ncnc2c1cnn2-c1ccc(Cl)cc1,76.5%,100%,92.8%,114%,,,,106%,85%,15.9%
O=C(Nc1cccc(Cn2c(=O)[nH]c3ccc(Oc4ncccn4)cc3c2=O)c1)c1ccc(Cl)cc1,46.9%,34.6%,61.5%,55.2%,52.8%,50.5%,46.9%,70.5%,,
C=CCNC(=S)NNc1ccc([N+](=O)[O-])cn1,93.5%,94.4%,89.7%,105%,98.1%,80.4%,101%,105%,,110%
CN1C(=O)C(=Cc2coc3ccc(Br)cc3c2=O)C(=O)N(C)C1=O,94.5%,97.2%,124%,94.5%,81.3%,95%,97.8%,112%,,106%
CCCCN(CCCC)CCCNc1c2c(nc3ccc(Cl)cc13)CCCC2,82%,100%,95.4%,86.6%,73.5%,80.1%,94.6%,-69.6% (active),,77.4%
COc1ccc(-c2nc(N)n(C(=S)Nc3ccccc3)n2)cc1,92.2%,92.6%,101%,87.3%,85.8%,88.5%,102%,105%,,105%
CC1=C(C)C[C@]2(C(=O)O[C@H]3CCCC[C@@H]32)[S@](=O)C1,97.9%,109%,106%,106%,105%,82.9%,96.5%,102%,,108%
CC(=O)C(CO)C(=O)Nc1ccccc1 (stereo not given),103%,96.9%,85.9%,93.3%,96.6%,82.3%,93.6%,96.8%,,99.5%
COc1ccc(-c2nc(SCC(C)C)nc(Nc3ccc(C)cc3)c2C#N)cc1,73.9%,65.6%,52.9%,88.5%,73.9%,81.4%,52.6%,24.4%,,46.6%
COc1ccc(Oc2[nH]n(C3=Nc4ccccc4Sc4ccccc43)c(=O)c2C#N)cc1,95.7%,100%,125%,92.1%,74.2%,74.9%,98.4%,104%,,111%
OC(c1ccccc1)(c1ccccc1)C(F)(F)F,97.4%,112%,116%,102%,95.7%,84.6%,99.1%,106%,,107%
CCCCCCNC(=O)Oc1ccc(/C(=C(/C)Cc2ccc(OC)cc2)c2ccc(OCCN3CCCCC3)cc2)cc1,90.9%,92%,89.5%,91.2%,60.5%,85.6%,77.6%,78.5%,,79.4%
Cc1nc2ccccc2c(=O)n1-c1cccc(OCc2cn(-c3cccc(O)c3)nn2)c1,95.1%,105%,101%,93.4%,81.6%,72.1%,95.3%,107%,,122%
Cc1cc(CSc2ccc(Cl)cc2)ccc1N,99.2%,82.9%,98.2%,110%,85.2%,81.5%,60.3%,69.8%,,107%
CC(C)(C)C(=O)OCOP(=O)(OCOC(=O)C(C)(C)C)C1CC(O)N(O)C1=O (stereo not given),21%,71.6%,30.5%,35.7%,28.2%,8.02% (active),64.3%,14.5%,,45%
C[C@]12C=CC(=O)C=C1[C@@H](F)C[C@@H]1[C@@H]2[C@@H](O)C[C@@]2(C)[C@H]1CC[C@]2(O)C(=O)CO,106%,90.6%,113%,104%,57.5%,118%,63.5%,108%,,106%
CCCNC(=O)Oc1ccc(/C(=C(/C)Cc2ccc(OC)cc2)c2ccc(OCCN3CCCCC3)cc2)cc1,90.8%,95.1%,81.5%,84.9%,61%,84.8%,84.4%,81.8%,,79%
COc1ccc(-c2nc(SCC(C)C)nc(Nc3ccc(C(=O)O)cc3)c2C#N)cc1,88.8%,87.7%,96.9%,116%,89%,84.7%,89%,106%,,89.7%

Structure (SMILES),growth [1],growth [2],growth [3],growth [4],growth [5],growth [6],growth [7],growth [8],growth [9],growth [10]
COc1ccc(/C(=C(\c2ccccc2)[N+](=O)[O-])c2ccc(OCCN3CCCC3)cc2)cc1,74.9%,72.8%,87.2%,94.1%,59.5%,83.7%,78.4%,15.2%,,8.89% (active)
N/C(=N\O)c1ccncc1,95.6%,117%,101%,93.6%,107%,93.4%,102%,100%,,103%
CCCCN(CCC)CCCCCCCCCCN1CCCc2ccccc21,71.5%,99.5%,99.4%,92.5%,48.8%,62%,97.3%,88.8%,,91.7%
Cc1ccc(NCc2cn(-c3ccc(C(=O)O)cc3)nc2-c2ccc(C(=O)O)cc2)cc1,92.2%,107%,99.7%,100%,107%,86.2%,94.9%,103%,,104%
CCCNC(=O)Oc1ccc(/C(=C(/C)Cc2ccc(OC)cc2)c2ccc(OCCN3CCCC3)cc2)cc1,84.1%,90.7%,86.5%,76.8%,52.1%,71.8%,71.8%,70.7%,,10.1%
O=C(C(=O)N1CCOCC1)c1ccc(O[C@H]2O[C@H](CO)[C@@H](O)[C@H](O)[C@@H]2O)cc1,99.9%,95.8%,91.7%,111%,102%,93.9%,106%,97.1%,,119%
CCCCCCNc1nc(N2CCOCC2)c2[nH]c(NCCCCCC)nc2n1,-94.5% (active),-82.9% (active),-46.7% (active),-95.9% (active),-77.7% (active),-79.8% (active),-90.1% (active),-100% (active),,-64.8% (active)
O=C(/C=C\c1ccc(NCc2ccc(C(=O)O)cc2)cc1)CCl,94.3%,111%,97%,75.1%,99.7%,-78.1% (active),100%,90.4%,,78.6%
CCS(=O)(=O)N[C@@H]1O[C@H](COC(C)=O)C(OC(C)=O)[C@H](OC(C)=O)C1OC(C)=O (stereo not given in full),102%,109%,115%,87.8%,95.4%,83.7%,88.7%,104%,,113%
CCN(CCO)CCNc1ccc(C)c2sc3cc(OC)ccc3c(=O)c12,79.6%,73.5%,76.1%,62%,55.8%,62.6%,59.4%,66.6%,,48.9%
O=C(Nc1ccc(Cl)c(Cl)c1)O/N=C\c1c(Cl)ccc([N+](=O)[O-])c1Cl,27%,58.4%,11.6%,-86.3% (active),6.84% (active),-90.4% (active),45.5%,5.13% (active),,-83.3% (active)
CC1(C)NC(=S)NC1=O,101%,99.6%,107%,104%,101%,116%,98%,100%,,108%
O=C(O)c1ccc(-c2nn(-c3ccc(C(=O)O)cc3)cc2CNc2ccc(Br)cc2)cc1,106%,115%,100%,104%,102%,85.4%,101%,102%,,108%
CCCCCCNC(=O)Oc1ccc(/C(=C(/C)Cc2ccc(OC)cc2)c2ccc(OCCN(C)C)cc2)cc1,82.5%,85.7%,86.5%,74.6%,46%,60%,54%,59.4%,,-60.4% (active)
CCCCCCCCCCCCCCCCC(=O)O.CCCCCCCCCCCCCCCCCC(=O)O.CCCCCCCCCCCCCCCCCC(=O)O.CCCCCCCCCCCCCCCCCC(=O)O.CCCCCCCCCCCCCCCCCC(=O)O.CO[CH-]OC12COC1CC(O)C1(C)C(O)C(OC(C)O)C3=C(C)C(OC(=O)C(O)C([NH-])c4ccccc4)CC(O)(C(OC(=O)c4ccccc4)C21)C3(C)C.[Cu+].[Zn].[Zn].[Zn].[Zn].[Zn] (stereo not given),43.6%,73.2%,28.6%,56.4%,41.5%,16.4%,27.8%,41.7%,,14.7%
CCCCCCCCCCN1CC2CCCCC2C1 (stereo not given),82.2%,76%,99.7%,69.4%,56.4%,67.1%,97.3%,86.6%,,61%
CC(=O)CCS(=O)c1ccccc1 (stereo not given),98.1%,107%,93.7%,105%,92.8%,82.7%,96.1%,105%,,124%
COc1ccc2cc(C(C)C(=O)Nc3ccc(S(=O)(=O)Nc4cc(C)on4)cc3)ccc2c1 (stereo not given),101%,106%,108%,88.5%,102%,89.7%,86.2%,102%,,115%
COc1ccccc1CNCCCN1C(=O)c2ccc3c4c(ccc(c24)C1=O)C(=O)N(CCCNCc1ccccc1OC)C3=O,-72.8% (active),-64.7% (active),-46.6% (active),-35.9% (active),-19.5% (active),-90% (active),-86.5% (active),-50% (active),,-6.12% (active)
Oc1ccc([S+](c2ccc(O)cc2)c2ccc(O)cc2)cc1,106%,88.3%,95.3%,94.3%,92.2%,112%,98.7%,106%,,102%
COc1cc(/C=C/C(=O)/C=C(/C=C/c2ccc(OC(C)=O)c(OC)c2)OB(F)F)ccc1OC(C)=O,61.5%,87.1%,99.6%,103%,62.5%,16.8%,82.7%,80.7%,,71.2%
Oc1ccc(N=Nc2ccc(N=Nc3ccccc3)cc2)cc1,59.9%,57%,49.7%,59.3%,79.8%,-15.1% (active),9.84% (active),38.3%,,84.8%
Oc1ccc2ccccc2c1/C=N\Nc1ccccn1,0% (active),9.04% (active),-12.6% (active),-8.47% (active),-15.1% (active),6.74% (active),8.68% (active),-29.3% (active),,91%
N#CC1=C(N2CCOCC2)NC2c3ccccc3Sc3ccccc3N2C1=N (stereo not given),99%,94.5%,117%,78.3%,84.5%,83.6%,103%,104%,,96.8%
Nc1nc2c(c3cnccc13)C(c1cccc(Cl)c1)Cc1cnccc1-2 (stereo not given),0.544% (active),17.2%,40.1%,,33.1%,7.88% (active),13.6%,19.6%,2.15% (active),
COc1ccc(-c2nc(SCC(C)C)nc(Nc3ccc([N+](=O)[O-])cc3)c2C#N)cc1,98.5%,85.3%,86.8%,,93.3%,92%,61.5%,94.7%,57%,
